ELG1 repair inh: ELG1-dependent DNA repair inhibition. Potency, µM (top dose mostly 46.1 µM), for inactives: top-dose activity change, negative = inhibition, usual class: inhibitors. HEK293T ELG1-luciferase reporter, luminescence, 16 h; DNA damage induced by 5-fluorouridine. hit rate 2.3% among 330,000; also: potency is read from the fitted curve at half-maximal effect; nearly all actives have a fitted effect of over 55% in size
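Quantitative HTS, concentration-response format. 2,000 cells/well co-treated with 5-fluorouridine and compound, 16 hr in 5% CO2 at 37 °C; ONE-Glo luminescence read after 30 min.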
Sfp inh: inhibitors of Bacillus subtilis Sfp phosphopantetheinyl transferase. Q9F4F7. Biochemical Sfp PPTase activity, qHTS. Potency, µM, for the others: largest response in the series, negative = inhibition, hits mostly inhibitors. hit rate 3.5% among 310,000;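 also: the enzyme is Sfp with the accession as filed and its product quenches rhodamine fluorescence; potency is read from the fitted curve at half-maximal effect; 0% = enzyme reaction without inhibitor and -100% = no enzyme wells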
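Buffer: 50 mM Hepes-Na pH 7.6, 10 mM MgCl2, 0.01% Nonidet P-40, 0.01% BSA. Enzyme 15 nM, pre-exposed to compound 15 min; substrates then added and fluorescence change tracked over 30 min.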
Giardia killer: kills Giardia lamblia; hit rate 0.15% among 340,000; Giardia lamblia trophozoite viability; activity change, % at 7.66 µM, hits read low; in the data active = activity change below about -80%; inconclusive = between about -30% and that limit;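 also: parasites exposed to compound for two days anaerobically before the ATP read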
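Viability, read as ATP luminescence: trophozoites at 100 cells/well, compound added, 48 hrs anaerobic at 37 deg C, then 15-30 min room-temperature development before reading.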
Coupling enz: counter-screen for Giardia aldolase inhibitors: coupling enzyme system; coupling enzyme system counterscreen, AmpLite Red fluorescence; activity change, negative = inhibition, % at 58.2 µM, hits read low; hit rate 0.67% among 290,000; in the data active = activity change below about -30%
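First, compound is pin-transferred into glyceraldehyde-3-phosphate coupling-enzyme reagent at 57.5 uM final and held 10 min at RT. Next, substrate, coupling system and AmpLite Red are added. After 20 min RT, fluorescence (525/598 nm) is read.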
The depositor's hits bear a star; ? = inconclusive; · = not tested or not shown. Shown are actives, neighbours in structure and some others; about 5.5% of the full set was active somewhere. Unless noted, calls follow the shape of the dose curve; as a rule, active = well fitted curve in the direction sought with a large enough effect; inconclusive = small, poorly fitted or top-dose-only effect, or another doubt; inactive = no such curve, though single readings can be large; an effect the other way counts as inactive or inconclusive. Unless noted, % is scaled to controls: 0 for no effect and ±100 for the full control effect.

SMILES	ELG1 repair inh	Sfp inh	Giardia killer	Coupling enz
Cc1cc(C)c2c(c1)CC(C)(C)CC2=O	·	·	19	·
COc1ccc(N(CC(C)C)S(=O)(=O)c2nnc(NC(=O)CC(C)C)s2)cc1	-1%	8%	29	3
O=C(Cn1nc(CNc2ccc(Cl)cc2)[n+]2c1CCCCC2)c1ccccc1	?	-11%	10	2
COc1ccc(-c2nn(-c3ccccc3)cc2/C=N/N=C(N)N)cc1OC	?	50µM*	3	-2
O=C(NCC(c1ccco1)N1CCCC1)c1cc2ccccc2s1 (stereo not given)	1%	·	2	·
COc1ccc2nc(C)cc(NCc3ccc(F)cc3)c2c1	?	-7%	-5	0
O=C(O)CCCCCNc1ccc2nsnc2c1[N+](=O)[O-]	22%	89µM*	-1	-28
COc1ccc(OC)c(N=c2ssnc2Cl)c1	-12%	8.9µM*	0	-2
O=C(c1cccc(S(=O)(=O)N2CCCC2)c1)c1cccc(S(=O)(=O)N2CCCC2)c1	5.8µM*	7%	-2	1
N#Cc1cn(CCCOc2ccccc2)c2ccccc12	-5%	-7%	2	2
COc1ccc(C/C(C)=N/Nc2nc(C)cc(=O)[nH]2)cc1	?	50µM*	-17	-1
Cc1ccc(C(C(=O)NCC2CCCO2)N(Cc2ccccc2)C(=O)c2ccc(-c3ccccc3)[nH]2)o1 (stereo not given)	16µM*	-11%	12	-1
COC(=O)c1[nH]c2cc(C)ccc2c1NC(=O)CN1CCN(C(=O)c2ccco2)CC1	?	50µM*	-3	1
NS(=O)(=O)c1ccc(O)c(NC(=O)c2ccc([N+](=O)[O-])o2)c1	?	11µM*	-20	-1
CCOc1ccc(CNC(=S)N/N=C\c2ccc([N+](=O)[O-])cc2)cc1	-17%	56µM*	0	0
CCCCCC(=O)Nc1cccc(C2=NOC3(C2)C[C@H](C(N)=O)N(C(=O)COc2ccc(Cl)cc2)C3)c1 (stereo not given in full)	7.3µM*	2%	?	1
CC(Oc1ccc(Cl)cc1Cl)c1nc(-c2ccc(NC(=O)c3ccncc3)cc2)no1 (stereo not given)	18µM*	1%	11	1
CCOC(=O)N1CCC(NC(=O)CCc2nc(-c3ccc(C)cc3)no2)CC1	13µM*	6%	16	-4
CCc1ccc(-c2nc(CS(=O)CC(=O)NC3CC3)c(C)o2)cc1 (stereo not given)	?	-3%	-6	2
COc1ccc(CNCc2ccccc2)cc1COc1ccc(NC(C)=O)cc1	·	·	11	·
COc1ccc2c(c1)nc(SCC(=O)c1cccs1)n2C	?	89µM*	-15	-8
O=C(NC(=S)NNC(=O)c1ccccc1[N+](=O)[O-])c1ccccc1	4%	35µM*	15	-3
COc1ccc(/C=N/Nc2nc(Nc3ccccc3)nc(N3CCCCC3)n2)c(OC)c1	21µM*	11%	-11	-6
O=S(=O)(c1ccc2c(c1)OCCO2)N1CCN(CCc2ccccc2)CC1	·	·	-14	·
O=c1c2sccc2[nH]c(=S)n1-c1ccccc1	0%	79µM*	12	-1
SMILES	ELG1 repair inh	Sfp inh	Giardia killer	Coupling enz
Cc1cc(NC(=O)C2CCCC2)nc2c1c(=O)oc1ccccc12	21µM*	6%	-10	-3
CN(CCCC(=O)Nc1ccc(Br)cc1F)S(=O)(=O)c1ccccc1	?	-13%	36	-5
Cc1ccc(S(=O)(=O)NCC(=O)OC(C)C(=O)NC2CCCCC2C)cc1C (stereo not given)	10%	·	19	·
Cc1cccc(-c2noc(CN(C(=O)c3c(-c4ccccc4Cl)noc3C)C(C)C)n2)c1	21µM*	20%	11	-3
CCCCNC(=O)NS(=O)(=O)c1ccc(CO)cc1	·	7%	·	-1
COC(=O)c1ccc(C(=O)N2CCCC(N3CCN(c4ccc(F)cc4)CC3)C2)nc1 (stereo not given)	0%	9%	-15	0
CCc1nc2ccc(C(=O)NCc3ccco3)cc2nc1CC	-22%	35µM*	-10	3
CCOC(=O)C1=C(C)N(c2ccc(C)cc2)C(=O)/C1=C\c1cccs1	-6%	-16%	-13	-1
COc1ccc(C(=O)Nc2ccc(S(=O)(=O)N3CCOCC3)cc2)cc1	·	·	5	·
CCOC(=O)C1C(c2cc(OC)c(OC)c(OC)c2)NC(=S)NC1(O)C(F)(F)F (stereo not given)	1%	79µM*	-9	-11
CC1=CC(=C2C(=O)c3ccccc3C2=O)C=C(C)N1C	?	18%	-16	-3
CN(C)S(=O)(=O)c1ccc(NC(=O)CCNC(=O)c2ccc([N+](=O)[O-])cc2)cc1	-20%	6%	4	4
Cc1ccc(Sc2c(C=O)c3ccccc3n2C)cc1	5.8µM*	-13%	0	2
Cc1ccn(CCNC(=O)C2CCC(=O)N(CCc3ccc(Cl)cc3)C2)n1 (stereo not given)	6%	8%	-2	·
CC12CCC(O)CC1=CCC1C2CCC2(C)c3[nH]ncc3CC12 (stereo not given)	·	·	-13	·
CC(=O)Nc1cccc(-c2csc(Nc3ncccn3)n2)c1	?	-27%	·	1
O=C1/C(=C/c2cccnc2)CCc2c1[nH]c1ccccc21	15%	0%	2	-8
N#CC1=C(N)NC(=S)C(C(N)=O)C1c1ccccc1F (stereo not given)	-4%	0.71µM*	-5	2
Cc1cc(C)c(S(=O)(=O)N2CCN(C(=O)N3CCCCC3)CC2)c(C)c1	-8%	-7%	14	8
COc1cc(OC)c(OC)cc1CNC(=O)c1cc(S(=O)(=O)N2CCOCC2)ccc1F	?	·	-4	·
COc1ccc(-c2nc(-c3cccnc3)no2)cc1OC	?	22%	-8	4
NC1C(O)OC(CO)[C@@H](O)[C@@H]1O[C@H]1O[C@@H](C(=O)O)C(O)C(O)C1O (stereo not given in full)	·	-2%	·	2
COC(=O)CSc1nc(-c2ccccc2)cc(-c2ccco2)c1C#N	-19%	?	-5	-32*
COc1ccc(-c2ccc(NC(=O)c3ccco3)cc2)nn1	?	·	-93*	·
O=S(=O)(Nc1c(Br)cc(Br)c2cccnc12)C1CCCCC1	·	·	-8	·
CC1(C)OC(c2ccccc2)=C/C(=C/C=C2C(=O)c3ccccc3C2=O)O1	-4%	-6%	-6	-2
CC(=O)Nc1ccc(C(=O)CSc2nnc(-c3ccccc3F)n2CCc2ccccc2)cc1	·	·	20	·
Cc1nn(C)cc1C(=O)NNC(=S)Nc1ccccc1	?	11%	-8	0
CC(C)c1ccc(N=Cc2c(O)c3ccccc3oc2=O)cc1	?	45µM*	0	0
O=C(Oc1ccc(C(=S)N2CCOCC2)cc1Br)c1ccccc1F	-8%	22µM*	-16	4
